# Assay results published in PubChem BioAssay AID1159580 (chemical genetic matrix, 2015).
# Values joined by “and” are separate entries in the source; they are usually repeats but may differ in a detail not shown here. Equal entries are not always repeated. Among all 5,500 compounds or so, about 2,000 (36%) were called active. About 18% were inconclusive and are not listed. Cut-off read from the data, not from the text of the source: active = normalized growth mostly below about 0.91 (no sharp cut-off); inconclusive = no clear call, values can overlap the other calls; inactive = mostly above about 0.92. Some of the results follow. Some structures have more than one record in an assay (separate samples or runs), and their calls can disagree.
# Experiment: chemical genetic growth profiling, strain panel (AID 1159580);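 note: tested at 20 µM; growth read once vehicle control cultures reached saturation at 30 °C; 1 = growth at the plate median or of vehicle wells; lower values mean less growth of the strain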
# Details: growth OD
smiles,measurement,setting,value
CSc1ccc2c(c1)N(CCC1CCCCN1C)c1ccccc1S2 (stereo not given),normalized growth,"S. cerevisiae deletion strains, locus YJR075W, strain HOC1, stronger effect = lower value",0.823 (active)
same,normalized growth,"S. cerevisiae deletion strains, locus YKL009W, strain mrt4, stronger effect = lower value",0.978 (inactive)
same,normalized growth,"S. cerevisiae deletion strains, locus YKL068W, stronger effect = lower value",1.01 (inactive)
same,normalized growth,"S. cerevisiae deletion strains, locus YKL085W, strain MDH1 (second series), stronger effect = lower value",1 (inactive)
same,normalized growth,"S. cerevisiae deletion strains, locus YKL085W, strain MDH1, stronger effect = lower value",1 (inactive)
same,normalized growth,"S. cerevisiae deletion strains, locus YKL160W, strain elf1, stronger effect = lower value",0.937 (inactive)
same,normalized growth,"S. cerevisiae deletion strains, locus YKL190W, strain CNB1, stronger effect = lower value",0.0633 (active)
same,normalized growth,"S. cerevisiae deletion strains, locus YKR001C, strain vps1, stronger effect = lower value",0.0672 (active)
same,normalized growth,"S. cerevisiae deletion strains, locus YKR026C, strain gcn3, stronger effect = lower value",1.02 (inactive)
same,normalized growth,"S. cerevisiae deletion strains, locus YKR091W, strain srl3, stronger effect = lower value",1.03 (inactive)
same,normalized growth,"S. cerevisiae deletion strains, locus YLL001W, strain dnm1, stronger effect = lower value",0.964 (inactive)
same,normalized growth,"S. cerevisiae deletion strains, locus YLL026W, stronger effect = lower value",0.981 (inactive)
same,normalized growth,"S. cerevisiae deletion strains, locus YLL041C, strain sdh2, stronger effect = lower value",0.976 (inactive)
same,normalized growth,"S. cerevisiae deletion strains, locus YLR027C, strain aat2, stronger effect = lower value",0.946 (inactive)
same,normalized growth,"S. cerevisiae deletion strains, locus YLR039C, strain RIC1, stronger effect = lower value",0.175 (active)
same,normalized growth,"S. cerevisiae deletion strains, locus YLR058C, strain SHM2, stronger effect = lower value",0.0859 (active)
same,normalized growth,"S. cerevisiae deletion strains, locus YLR102C, strain apc9, stronger effect = lower value",0.176 (active)
same,normalized growth,"S. cerevisiae deletion strains, locus YLR113W, strain HOG1, stronger effect = lower value",0.996 (inactive)
same,normalized growth,"S. cerevisiae deletion strains, locus YLR221C, strain rsa3, stronger effect = lower value",0.932 (inactive)
same,normalized growth,"S. cerevisiae deletion strains, locus YLR258W, strain gsy2, stronger effect = lower value",0.941 (inactive)
same,normalized growth,"S. cerevisiae deletion strains, locus YLR262C, strain YPT6 (second series), stronger effect = lower value",1.1 (inactive)
same,normalized growth,"S. cerevisiae deletion strains, locus YLR262C, strain YPT6, stronger effect = lower value",0.155 (active)
same,normalized growth,"S. cerevisiae deletion strains, locus YLR268W, strain sec22, stronger effect = lower value",0.122 (active)
same,normalized growth,"S. cerevisiae deletion strains, locus YLR320W, strain mms22, stronger effect = lower value",1 (inactive)
same,normalized growth,"S. cerevisiae deletion strains, locus YLR330W, strain CHS5, stronger effect = lower value",0.0954 (active)
same,normalized growth,"S. cerevisiae deletion strains, locus YLR342W, strain FKS1 (second series), stronger effect = lower value",0.07 (active)
same,normalized growth,"S. cerevisiae deletion strains, locus YLR342W, strain FKS1, stronger effect = lower value",0.866 (active)
same,normalized growth,"S. cerevisiae deletion strains, locus YLR357W, strain rsc2, stronger effect = lower value",0.996 (inactive)
same,normalized growth,"S. cerevisiae deletion strains, locus YLR370C, strain arc18, stronger effect = lower value",0.962 (inactive)
same,normalized growth,"S. cerevisiae deletion strains, locus YLR371W, strain rom2, stronger effect = lower value",0.116 (active)
same,normalized growth,"S. cerevisiae deletion strains, locus YLR384C, strain iki3, stronger effect = lower value",0.984 (inactive)
same,normalized growth,"S. cerevisiae deletion strains, locus YLR418C, strain cdc73, stronger effect = lower value",0.155 (active)
same,normalized growth,"S. cerevisiae deletion strains, locus YML016C, strain PPZ1, stronger effect = lower value",0.0677 (active)
same,normalized growth,"S. cerevisiae deletion strains, locus YML032C, strain rad52, stronger effect = lower value",0.484 (active)
same,normalized growth,"S. cerevisiae deletion strains, locus YML120C, strain ndi1, stronger effect = lower value",0.971 (inactive)
same,normalized growth,"S. cerevisiae deletion strains, locus YML124C, strain tub3, stronger effect = lower value",0.282 (active)
same,normalized growth,"S. cerevisiae deletion strains, locus YMR058W, strain fet3, stronger effect = lower value",0.859 (active)
same,normalized growth,"S. cerevisiae deletion strains, locus YMR078C, strain ctf18, stronger effect = lower value",1.04 (inactive)
same,normalized growth,"S. cerevisiae deletion strains, locus YMR125W, strain sto1, stronger effect = lower value",0.95 (inactive)
same,normalized growth,"S. cerevisiae deletion strains, locus YMR129W, stronger effect = lower value",0.977 (inactive)
same,normalized growth,"S. cerevisiae deletion strains, locus YMR205C, strain PFK2, stronger effect = lower value",0.966 (inactive)
same,normalized growth,"S. cerevisiae deletion strains, locus YMR223W, strain ubp8, stronger effect = lower value",0.142 (active)
same,normalized growth,"S. cerevisiae deletion strains, locus YMR231W, strain pep5, stronger effect = lower value",0.32 (active)
same,normalized growth,"S. cerevisiae deletion strains, locus YMR263W, strain SAP30, stronger effect = lower value",0.569 (active)
same,normalized growth,"S. cerevisiae deletion strains, locus YMR307W, strain GAS1, stronger effect = lower value",0.123 (active) and 0.981 (inactive)
same,normalized growth,"S. cerevisiae deletion strains, locus YNL067W, strain RPL9B, stronger effect = lower value",0.221 (active)
same,normalized growth,"S. cerevisiae deletion strains, locus YNL071W, strain lat1, stronger effect = lower value",1.05 (inactive)
same,normalized growth,"S. cerevisiae deletion strains, locus YNL128W, strain TEP1, stronger effect = lower value",1 (inactive)
same,normalized growth,"S. cerevisiae deletion strains, locus YNL153C, strain GIM3, stronger effect = lower value",0.0926 (active)
same,normalized growth,"S. cerevisiae deletion strains, locus YNL175C, strain NOP13, stronger effect = lower value",1.07 (inactive)
same,normalized growth,"S. cerevisiae deletion strains, locus YNL183C, strain NPR1, stronger effect = lower value",0.944 (inactive)
same,normalized growth,"S. cerevisiae deletion strains, locus YNL197C, strain WHI3, stronger effect = lower value",1.05 (inactive)
same,normalized growth,"S. cerevisiae deletion strains, locus YNL209W, strain ssb2, stronger effect = lower value",0.856 (active)
same,normalized growth,"S. cerevisiae deletion strains, locus YNL224C, strain SQS1, stronger effect = lower value",1.11 [resistant] (active)
same,normalized growth,"S. cerevisiae deletion strains, locus YNL233W, strain BNI4, stronger effect = lower value",0.0906 (active)
same,normalized growth,"S. cerevisiae deletion strains, locus YNL248C, strain rpa49, stronger effect = lower value",0.978 (inactive)
same,normalized growth,"S. cerevisiae deletion strains, locus YNL250W, strain rad50, stronger effect = lower value",1 (inactive)
same,normalized growth,"S. cerevisiae deletion strains, locus YNL271C, strain bni1, stronger effect = lower value",1 (inactive)
same,normalized growth,"S. cerevisiae deletion strains, locus YNL298W, strain CLA4, stronger effect = lower value",1 (inactive)
same,normalized growth,"S. cerevisiae deletion strains, locus YNL307C, strain MCK1, stronger effect = lower value",0.1 (active)
same,normalized growth,"S. cerevisiae deletion strains, locus YNL322C, strain KRE1 (second series), stronger effect = lower value",1.04 (inactive)
same,normalized growth,"S. cerevisiae deletion strains, locus YNL322C, strain KRE1, stronger effect = lower value",0.0818 (active)
same,normalized growth,"S. cerevisiae deletion strains, locus YNR049C, strain mso1, stronger effect = lower value",0.968 (inactive)
same,normalized growth,"S. cerevisiae deletion strains, locus YNR052C, strain pop2, stronger effect = lower value",0.133 (active)
same,normalized growth,"S. cerevisiae deletion strains, locus YOL006C, strain TOP1, stronger effect = lower value",0.115 (active)
same,normalized growth,"S. cerevisiae deletion strains, locus YOL012C, strain htz1",0.211 (inactive)
same,normalized growth,"S. cerevisiae deletion strains, locus YOL147C, strain pex11, stronger effect = lower value",0.176 (active)
same,normalized growth,"S. cerevisiae deletion strains, locus YOR001W, strain rrp6, stronger effect = lower value",0.956 (inactive)
same,normalized growth,"S. cerevisiae deletion strains, locus YOR061W, strain CKA2, stronger effect = lower value",0.0575 (active)
same,normalized growth,"S. cerevisiae deletion strains, locus YOR069W, strain VPS5, stronger effect = lower value",0.36 (active)
same,normalized growth,"S. cerevisiae deletion strains, locus YOR070C, strain gyp1, stronger effect = lower value",0.948 (inactive)
same,normalized growth,"S. cerevisiae deletion strains, locus YOR080W, strain dia2, stronger effect = lower value",0.976 (inactive)
same,normalized growth,"S. cerevisiae deletion strains, locus YOR083W, strain WHI5 (second series), stronger effect = lower value",0.774 (active)
same,normalized growth,"S. cerevisiae deletion strains, locus YOR083W, strain WHI5, stronger effect = lower value",0.915 (inactive)
same,normalized growth,"S. cerevisiae deletion strains, locus YOR106W, strain vam3, stronger effect = lower value",0.88 (inactive)
same,normalized growth,"S. cerevisiae deletion strains, locus YOR136W, strain idh2, stronger effect = lower value",0.139 (active)
same,normalized growth,"S. cerevisiae deletion strains, locus YOR144C, strain elg1, stronger effect = lower value",0.541 (active)
same,normalized growth,"S. cerevisiae deletion strains, locus YOR184W, strain ser1, stronger effect = lower value",0.128 (active)
same,normalized growth,"S. cerevisiae deletion strains, locus YOR231W, strain MKK1, stronger effect = lower value",1 (inactive)
same,normalized growth,"S. cerevisiae deletion strains, locus YOR265W, strain rbl2, stronger effect = lower value",0.961 (inactive)
same,normalized growth,"S. cerevisiae deletion strains, locus YOR270C, strain vph1, stronger effect = lower value",0.866 (inactive)
same,normalized growth,"S. cerevisiae deletion strains, locus YOR290C, strain snf2, stronger effect = lower value",0.981 (inactive)
same,normalized growth,"S. cerevisiae deletion strains, locus YOR316C, strain cot1, stronger effect = lower value",0.132 (active)
same,normalized growth,"S. cerevisiae deletion strains, locus YPL051W, strain arl3, stronger effect = lower value",0.881 (active)
same,normalized growth,"S. cerevisiae deletion strains, locus YPL078C, strain atp4, stronger effect = lower value",0.989 (inactive)
same,normalized growth,"S. cerevisiae deletion strains, locus YPL106C, strain sse1, stronger effect = lower value",1.02 (inactive)
same,normalized growth,"S. cerevisiae deletion strains, locus YPL240C, strain hsp82, stronger effect = lower value",0.98 (inactive)
same,normalized growth,"S. cerevisiae deletion strains, locus YPL241C, strain CIN2, stronger effect = lower value",0.107 (active) and 0.972 (inactive)
same,normalized growth,"S. cerevisiae deletion strains, locus YPL256C, strain CLN2, stronger effect = lower value",0.975 (inactive)
same,normalized growth,"S. cerevisiae deletion strains, locus YPR119W, strain clb2, stronger effect = lower value",0.31 (active)
same,normalized growth,"S. cerevisiae deletion strains, locus YPR141C, strain kar3, stronger effect = lower value",1.02 (inactive)
same,normalized growth,"S. cerevisiae deletion strains, locus YPR163C, strain tif3, stronger effect = lower value",0.0768 (active)
same,normalized growth,"S. cerevisiae deletion strains, locus YPR167C, strain met16, stronger effect = lower value",0.196 (active)
same,normalized growth,"S. cerevisiae deletion strains, strain wtn01, stronger effect = lower value",0.0859 (active)
same,normalized growth,"S. cerevisiae strains, strain wild type, stronger effect = lower value",0.0579 (active)
